Screening results deposited in PubChem by several laboratories.
The full list was thinned out, with hits kept by preference.
YopH PTP inh: YopH tyrosine phosphatase inhibitors, primary screen, biochemical, fluorescence Ex485/Em525; YopH tyrosine phosphatase [Yersinia enterocolitica]; inhibition, % (test concentration not listed); actives 0.16% (n = 140,000); AID 898, 2007; in the data active = inhibition above about 50%
Mtb RmlCD inh: M. tuberculosis RmlC/RmlD coupled enzyme inhibitors, primary screen, biochemical, compound mixtures, 384-well, from 1536-well plates; dTDP-4-dehydrorhamnose reductase (Mycobacterium tuberculosis (strain ATCC 25618 / H37Rv)) …; RmlC+RmlD coupled enzyme assay, percent inhibition; primary screen in compound mixtures; inhibition, % at 3.6 µM; actives 0.03% (n = 160,000); AID 1533, 2009; in the data active = inhibition mostly above about 34%, no sharp cut-off
Target sequence (P9WH09 whole entry, looked up): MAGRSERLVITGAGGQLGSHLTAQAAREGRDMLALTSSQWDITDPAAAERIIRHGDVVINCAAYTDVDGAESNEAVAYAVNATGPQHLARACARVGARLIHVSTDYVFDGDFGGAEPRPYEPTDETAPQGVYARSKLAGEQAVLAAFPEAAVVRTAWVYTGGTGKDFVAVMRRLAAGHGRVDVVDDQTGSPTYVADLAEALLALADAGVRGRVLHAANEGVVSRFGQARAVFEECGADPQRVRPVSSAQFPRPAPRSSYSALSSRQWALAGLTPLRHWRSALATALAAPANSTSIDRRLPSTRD
Target sequence (P9WH11 whole entry, looked up): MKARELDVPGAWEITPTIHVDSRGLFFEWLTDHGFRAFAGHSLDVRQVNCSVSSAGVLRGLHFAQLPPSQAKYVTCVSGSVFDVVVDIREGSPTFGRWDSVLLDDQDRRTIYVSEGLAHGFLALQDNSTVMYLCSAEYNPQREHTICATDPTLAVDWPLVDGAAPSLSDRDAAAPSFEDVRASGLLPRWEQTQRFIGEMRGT
Of the large screens only hits and unclear results are named; the others gave an inactive call.

COc1ccc(N2CSC3=C(C#N)C(c4cc(OC)ccc4OC)CC(=O)N3C2)c(OC)c1 (stereo not drawn)	YopH PTP inh 69
C#CCn1cc(C=C2C(=O)c3ccccc3C2=O)c2ccccc21	YopH PTP inh 51
COC(=O)c1nc(N)sc1C	none (no result: YopH PTP inh)
CCOC(=O)c1sc(Nc2ccccc2)nc1C	none (no result: Mtb RmlCD inh)
Nc1ccc(Nc2ccccc2N)cc1	YopH PTP inh 51
CCCc1ccc(Oc2cc(N3CCOCC3)nc(-c3ccccc3)n2)cc1	none (no result: Mtb RmlCD inh)
CCOC(=O)c1sc(Nc2nc3c(OC)cccc3s2)nc1C	Mtb RmlCD inh 74
O=C(c1cccs1)c1no[n+]([O-])c1C(=O)c1cccs1	YopH PTP inh 87 (no result: Mtb RmlCD inh)
COc1ccc(C2CC(=O)N3CN(c4ccc(C)c(Cl)c4)CSC3=C2C#N)cc1OC (stereo not drawn)	none
CCCCc1c(CCC)c(=N)c2ccccc2n1C	none
COc1ccccc1CNC(=O)c1ccc2c(=O)n(CCCN3CCCC3=O)c(=S)[nH]c2c1	none (no result: YopH PTP inh)
O=C1c2cccnc2C(=O)N1Cc1ccccc1	none
COc1ccc(N2CSC3=C(C#N)C(c4cc(OC)c(OC)cc4OC)CC(=O)N3C2)c(OC)c1 (stereo not drawn)	none (no result: Mtb RmlCD inh)
CCOC(=O)N1CCN(C(=S)Nc2cc(S(=O)(=O)N3CCOCC3)ccc2Cl)CC1	none (no result: YopH PTP inh)
COc1ccc(NCC(=O)N/N=C/c2cc([N+](=O)[O-])ccc2N2CCCC2)cc1	none (no result: YopH PTP inh)
COC1=C(OC)C(=O)C(CCCCCCCCCCO)=C(C)C1=O	none (no result: YopH PTP inh)
O=C(/C=C/Sc1ccc(C(F)(F)F)cn1)c1ccccc1	none (no result: YopH PTP inh)
CCCNc1nc2c(c(=O)[nH]c(=O)n2C)n1Cc1ccc(F)cc1	YopH PTP inh 60 (no result: Mtb RmlCD inh)
Cc1ccc(C(=O)N2C(=S)C(c3ccc(F)cc3)=NC23CCN(C)CC3)cc1	YopH PTP inh 77
COc1ccccc1-c1ccc(/C=C2\C=CC(=O)O2)o1	none (no result: YopH PTP inh)
CCNc1nc2c(c(=O)[nH]c(=O)n2C)n1Cc1ccc(F)cc1	none
OC(CNCc1ccccc1Cl)C(F)(F)F (stereo not drawn)	none (no result: YopH PTP inh)
COC(=O)CCC(=O)Nc1ccc(NC(=O)CCC(=O)OC)cc1	none (no result: Mtb RmlCD inh)
COc1ccccc1NC(=S)Nc1ccc2cn[nH]c2c1	none (no result: YopH PTP inh)
Nc1cc2nsnc2cc1Br	YopH PTP inh 100
CN(Cc1ccccc1)C(=O)COc1ccc(Br)cc1Cl	none (no result: YopH PTP inh)
COc1ccc(N2CSC3=C(C#N)C(c4ccc(OC)c(OC)c4)CC(=O)N3C2)c(OC)c1 (stereo not drawn)	YopH PTP inh 60 (no result: Mtb RmlCD inh)
COc1cc(/C=C(\NC(=O)c2ccccc2)C(=O)Nc2cccc(O)c2)c([N+](=O)[O-])cc1OC	none (no result: Mtb RmlCD inh)
COc1ccc(Nc2ccccc2N)cc1	none (no result: YopH PTP inh)
COc1ccccc1N1CCN(C2CCN(C(=O)COc3cccc(C)c3)CC2)CC1	none
S=C1NCN(C2CCCCC2)CN1c1ccccc1	none (no result: YopH PTP inh)
O=C(NC(Cc1c[nH]c2ccccc12)c1nnc2n1CCCCC2)c1ccccc1 (stereo not drawn)	none
COc1ccc(-c2nc(C#N)c(N3CCC(C(N)=O)CC3)o2)cc1	YopH PTP inh 90
Cc1ccc(-c2cn3nc(C)c(C)nc3n2)cc1	none (no result: Mtb RmlCD inh)
O=C(COC(=O)/C=C/c1ccc([N+](=O)[O-])cc1)NCc1ccccc1	none
COc1cccc(/C=C/c2nc3c(cnn3-c3ccccc3)c(=O)[nH]2)c1	Mtb RmlCD inh 35 (no result: YopH PTP inh)
CCc1ccc(C2CC(=O)N3CN(c4ccccc4)CSC3=C2C#N)cc1 (stereo not drawn)	none
N#Cc1nc(-c2ccc(OCc3ccccc3)cc2)oc1N1CCC(C(N)=O)CC1	none
COc1cc([N+](=O)[O-])ccc1NC(=S)Nc1cc(C(=O)OC(C)C)cc(C(=O)OC(C)C)c1	none
Nc1cccc2nsnc12	none (no result: YopH PTP inh)
CCCc1[nH]nc2c1C(c1ccccc1OCC)C(C#N)=C(N)O2 (stereo not drawn)	none
O=C(c1ccco1)N1N=C2CCCCCC2C1(O)C(F)(F)F (stereo not drawn)	none (no result: YopH PTP inh)
CN1C(=O)C(Cc2cccc3ccccc23)C(=O)N(C)C1=O	YopH PTP inh 55
O=C(NC(Cc1c[nH]c2ccccc12)c1nnc2n1CCCCC2)c1cccs1 (stereo not drawn)	YopH PTP inh 55 (no result: Mtb RmlCD inh)
CCOC(=O)C1=C(C)NC2(O)c3ccccc3C(=O)C12O (stereo not drawn)	YopH PTP inh 68
COc1ccc(OC)c(C(C)NC(=O)c2ccco2)c1 (stereo not drawn)	none
CC1(C)C(=O)OC(C(=O)c2ccccc2)C2(CCCCC2)C1=O (stereo not drawn)	none
CC(=O)NC(=S)Nc1ccc(S(=O)(=O)Nc2ncccn2)cc1	none (no result: YopH PTP inh)
CCc1ccc(-c2cn3nc(-c4ccccc4)cnc3n2)cc1	Mtb RmlCD inh 70 (no result: YopH PTP inh)
C#CCn1c(=O)cc(C)c2ccccc21	none (no result: YopH PTP inh)
COC(=O)CCC(=O)Oc1ccc(OC(=O)CCC(=O)OC)cc1	YopH PTP inh 59 (no result: Mtb RmlCD inh)
CN(C)S(=O)(=O)c1cccc(NC(=O)c2ccc(N3CCOCC3)c([N+](=O)[O-])c2)c1	none
CN1CCN(NC(=O)c2ccc(F)cc2)CC1	none
Cc1ccsc1/C=N/n1c(COc2ccccc2)n[nH]c1=S	none
Cc1cccc(C)c1NC(=O)COC(=O)c1cccnc1	none (no result: YopH PTP inh)
